For five molecules, composite z-score, composite Z-score and z-score results are on record in PubChem BioAssay.

One test concerns the target Albumin (Bos taurus) (UniProt P02769). Nature of the test: compounds binding labelled BSA control protein – biochemical, small-molecule microarray, Alexa647 label, 635/667 nm fluorescence, artefact control for SMM control protein annotation, profiling panel (AID 1118).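 Further: score merges 667 nm emission intensity and signal-to-noise per printed compound spot.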 As to conditions: BSA-A647 binding, fluorescence 635 nm, higher = more signal.
Test [1] is described as follows: probe aXIP binding to arrayed compounds – biochemical, NeuroSMM set, 635/667 nm fluorescence, primary screen (AID 1119).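 Further: probe is the protein aXip251-270 applied at 1 µg/mL to compound-printed slides; binding of probe to printed compounds measured as 667 nm fluorescence plus signal to noise.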 The settings on record: small-molecule microarray, higher = more signal, called active from +8 up or from −8 down.
Test [2] is described as follows: probe aNOTCH3 binding on compound microarray – biochemical, small-molecule microarray, 635/667 nm fluorescence, primary screen (AID 1120).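 Further: probe is a biotin-tagged antibody raised against NOTCH3 rather than NOTCH3 protein; score merges spot fluorescence near 667 nm with spot signal to noise.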 The settings on record: higher = more signal.
Test [3] in a line: probe aNOTCH2 binding on compound microarray – biochemical, small-molecule microarray, 635/667 nm fluorescence, primary screen (AID 1121).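 Further: score merges feature fluorescence read at 667 nm with its signal to noise.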 The settings on record: higher = more signal.
Test [4] deals with Carbonic anhydrase 2 (Homo sapiens) (UniProt P00918). In words: compounds binding carbonic anhydrase 2 – biochemical, small-molecule microarray, Alexa647-labelled CAII, profiling panel (AID 1122). The settings on record: CAII-A647 binding fluorescence, higher = more signal.
The nature of test [5]: COS7 lysate on small-molecule microarray, probe aHis, 635 nm (AID 1123).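 Further: z-score combines 667nm fluorescence intensity with signal-to-noise per printed compound spot.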 As to conditions: COS7 cell lysate, fluorescence, higher = more signal.
The nature of test [6]: probe aLAP1 signal on lysate-treated microarray – cell lysate, small-molecule microarray, COS7 lysate, primary screen (AID 1124).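 Further: lysate comes from COS7 cells expressing LAP1 and is applied at 0.3 µg/mL; score merges spot fluorescence near 667 nm with signal-to-noise over triplicate slides.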 As to conditions: probe aLAP1, fluorescence, higher = more signal.
In another test the test system is Sam68 (KHDRBS1). Nature of the test: compounds binding KHDRBS1 protein – biochemical, small-molecule microarray, 635 nm fluorescence, primary screen (AID 1125).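 Further: score merges 667 nm channel intensity with signal to noise over triplicate slides.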 As to conditions: higher = more signal.
The subject of test [7] is Chordin-like protein 2 (CHRDL2). Nature of the test: compounds binding chordin-like 2 – biochemical, small-molecule microarray, 635 nm fluorescence, primary screen (AID 1126).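 Further: printed compound slides probed with Chrdl2 protein at 4 µg/mL for 1 h at 4 C; score merges 667 nm emission intensity with signal to noise over three replicate slides.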 As to conditions: fluorescence 635 nm, higher = more signal.
The target of test [8] is Concanavalin-A (Canavalia ensiformis) (UniProt P02866). In words: compounds binding concanavalin A lectin – biochemical, small-molecule microarray, Alexa647 label, 635 nm, artefact control for SMM control protein annotation, primary screen (AID 1127).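 Further: z combines 667 nm emission intensity with signal-to-noise across three replicate slides.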 As to conditions: ConA-A647 binding fluorescence, higher = more signal.
Concanavalin-A (Canavalia ensiformis), sequence (P02866 whole entry, looked up): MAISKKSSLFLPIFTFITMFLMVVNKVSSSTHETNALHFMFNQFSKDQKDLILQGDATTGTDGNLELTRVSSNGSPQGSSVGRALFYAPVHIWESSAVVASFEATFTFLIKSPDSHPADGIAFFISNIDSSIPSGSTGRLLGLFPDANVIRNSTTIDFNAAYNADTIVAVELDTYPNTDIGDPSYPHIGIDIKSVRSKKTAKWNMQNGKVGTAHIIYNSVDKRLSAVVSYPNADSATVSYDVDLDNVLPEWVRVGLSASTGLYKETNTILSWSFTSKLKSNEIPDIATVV
A short description of test [9]: compounds binding Alexa647 anti-His antibody – biochemical, small-molecule microarray, 635 nm fluorescence, artefact control for SMM control protein annotation, primary screen (AID 1128).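 Further: score merges feature fluorescence with signal-to-noise for each printed compound spot.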 The settings on record: higher = more signal.
Test [10] deals with Human papillomavirus type 1a E7 protein (residues 1-88). In words: HPV1a E7 small-molecule binders, primary screen, biochemical, small-molecule microarray, residues 1-88, 635 nm (AID 1129). As to conditions: small-molecule microarray binding, fluorescence 635 nm; higher = more signal.
Test [11] deals with Focal adhesion kinase 1 (Homo sapiens) (UniProt Q05397). In words: PTK2 protein binding on printed compound slides – biochemical, small-molecule microarray, 635/667 nm fluorescence, BSA, DTT, primary screen (AID 1130).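 Further: composite of spot emission at 667 nm and signal to noise over triplicate slides.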 As to conditions: 635 nm fluorescence, higher = more signal.
Focal adhesion kinase 1 (Homo sapiens), sequence (Q05397 whole entry, looked up): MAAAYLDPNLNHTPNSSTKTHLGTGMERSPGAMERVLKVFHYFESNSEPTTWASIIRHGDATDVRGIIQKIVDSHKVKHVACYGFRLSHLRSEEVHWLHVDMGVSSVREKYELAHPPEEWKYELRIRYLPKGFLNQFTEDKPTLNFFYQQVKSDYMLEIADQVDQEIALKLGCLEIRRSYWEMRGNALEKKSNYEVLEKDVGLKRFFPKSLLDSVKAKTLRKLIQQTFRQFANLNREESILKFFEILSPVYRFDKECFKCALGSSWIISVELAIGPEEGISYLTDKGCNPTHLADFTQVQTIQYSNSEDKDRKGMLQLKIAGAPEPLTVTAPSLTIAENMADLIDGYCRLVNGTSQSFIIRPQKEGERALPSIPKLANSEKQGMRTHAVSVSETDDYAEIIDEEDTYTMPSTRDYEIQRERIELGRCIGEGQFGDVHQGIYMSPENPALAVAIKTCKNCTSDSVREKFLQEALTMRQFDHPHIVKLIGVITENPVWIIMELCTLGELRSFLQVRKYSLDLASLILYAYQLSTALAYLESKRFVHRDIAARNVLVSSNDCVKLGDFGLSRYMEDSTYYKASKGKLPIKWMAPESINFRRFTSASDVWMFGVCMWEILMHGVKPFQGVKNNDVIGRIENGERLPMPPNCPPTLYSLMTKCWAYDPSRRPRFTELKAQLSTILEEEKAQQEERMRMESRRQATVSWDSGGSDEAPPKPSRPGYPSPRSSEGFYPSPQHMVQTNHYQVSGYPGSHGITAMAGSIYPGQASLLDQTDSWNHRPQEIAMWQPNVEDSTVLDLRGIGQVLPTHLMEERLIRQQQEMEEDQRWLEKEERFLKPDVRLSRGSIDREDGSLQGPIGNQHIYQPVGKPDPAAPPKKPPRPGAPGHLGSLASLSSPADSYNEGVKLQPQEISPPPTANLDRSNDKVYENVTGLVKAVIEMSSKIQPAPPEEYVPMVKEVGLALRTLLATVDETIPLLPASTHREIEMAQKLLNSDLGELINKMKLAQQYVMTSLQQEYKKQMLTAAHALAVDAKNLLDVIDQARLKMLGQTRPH
The subject of test [12] is Fibrinogen (Alexa647-labelled). In words: Alexa647-fibrinogen binding to printed small molecules – biochemical, small-molecule microarray, 635/667 nm fluorescence, artefact control for SMM control-protein annotation, profiling panel (AID 1131).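 Further: z-score merges 667 nm fluorescence with per-spot signal-to-noise over triplicate slides.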 As to conditions: fibrinogen-A647 binding fluorescence, higher = more signal.
Test [13] concerns the target Follistatin (Homo sapiens) (UniProt P19883). In words: FST protein binding to printed compounds – biochemical, small-molecule microarray, 635/667 nm fluorescence, primary screen (AID 1132). The settings on record: 635 nm fluorescence, higher = more signal.
In test [14] the target is Fibroblast growth factor 2 (Homo sapiens) (UniProt P09038). In words: basic fibroblast growth factor binding to printed compounds – biochemical, small-molecule microarray, 635/667 nm fluorescence, primary screen (AID 1133). As to conditions: FGF2, fluorescence 635/667, higher = more signal.
Fibroblast growth factor 2 (Homo sapiens), sequence (P09038 whole entry, looked up): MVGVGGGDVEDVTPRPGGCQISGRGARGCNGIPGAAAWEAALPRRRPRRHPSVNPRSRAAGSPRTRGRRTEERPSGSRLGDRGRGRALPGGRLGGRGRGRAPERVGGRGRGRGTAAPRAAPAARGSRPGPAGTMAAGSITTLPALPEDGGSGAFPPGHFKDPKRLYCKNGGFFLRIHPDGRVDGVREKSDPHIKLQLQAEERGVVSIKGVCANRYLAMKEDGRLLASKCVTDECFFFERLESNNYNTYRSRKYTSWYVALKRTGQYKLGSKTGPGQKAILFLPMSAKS
Test [15] can be described thus: JC-1 mitochondrial potential readout, lung cancer cells – cell-based, A549, JC-1 fluorescence, basal, 24 h, 100 nL, profiling panel (AID 1138).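 Further: A549 lung adenocarcinoma cells under basal conditions with no added stimulus; test concentration not given here.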 The settings on record: higher = more signal.
The next test has as its system Lefty1. In words: Lefty1 protein binding to printed compounds – biochemical, small-molecule microarray, 635/667 nm fluorescence, primary screen (AID 1139). The settings on record: fluorescence 635/667, higher = more signal.
The subject of test [16] is wheat germ agglutinin (Triticum aestivum), Alexa647-labelled. Nature of the test: Alexa647-WGA lectin binding to printed small molecules – biochemical, small-molecule microarray, 635/667 nm fluorescence, artefact control for SMM control-protein annotation, profiling panel (AID 1140).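 Further: score merges 667 nm feature emission with signal to noise over triplicate slides.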 As to conditions: WGA-A647 binding, 635 nm fluorescence, higher = more signal.
Test [17] addresses Luciferin 4-monooxygenase (Photinus pyralis) (UniProt P08659). In words: inhibition of purified Photinus pyralis luciferase – biochemical, luminescence, purified enzyme, 2006 set, primary screen (AID 1141).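 Further: cell-free assay with purified firefly luciferase at 100 ng per well in PBS; test concentration not given here.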 The settings on record: purified firefly luciferase, SteadyGlo luminescence, 30 min; higher = more signal, called active from +8 up or from −8 down.

Activity calls are given as the source filed them.

Albumin (Bos taurus), sequence (P02769 whole entry, looked up): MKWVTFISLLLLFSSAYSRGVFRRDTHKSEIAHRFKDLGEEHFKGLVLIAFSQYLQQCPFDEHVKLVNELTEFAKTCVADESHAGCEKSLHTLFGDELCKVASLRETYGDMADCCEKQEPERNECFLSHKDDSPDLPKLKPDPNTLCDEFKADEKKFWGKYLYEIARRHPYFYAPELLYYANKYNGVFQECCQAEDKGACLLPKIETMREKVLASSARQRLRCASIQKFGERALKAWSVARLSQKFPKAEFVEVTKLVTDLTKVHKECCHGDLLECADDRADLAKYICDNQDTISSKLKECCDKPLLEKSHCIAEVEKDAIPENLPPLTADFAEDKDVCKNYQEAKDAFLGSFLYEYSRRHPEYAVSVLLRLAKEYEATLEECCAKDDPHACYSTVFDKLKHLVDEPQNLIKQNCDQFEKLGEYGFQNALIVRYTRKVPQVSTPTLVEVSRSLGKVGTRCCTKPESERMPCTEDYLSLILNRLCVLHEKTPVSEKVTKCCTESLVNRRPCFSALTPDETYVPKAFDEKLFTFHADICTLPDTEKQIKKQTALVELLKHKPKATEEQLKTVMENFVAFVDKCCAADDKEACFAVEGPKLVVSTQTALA
Luciferin 4-monooxygenase (Photinus pyralis), sequence (P08659 whole entry, looked up): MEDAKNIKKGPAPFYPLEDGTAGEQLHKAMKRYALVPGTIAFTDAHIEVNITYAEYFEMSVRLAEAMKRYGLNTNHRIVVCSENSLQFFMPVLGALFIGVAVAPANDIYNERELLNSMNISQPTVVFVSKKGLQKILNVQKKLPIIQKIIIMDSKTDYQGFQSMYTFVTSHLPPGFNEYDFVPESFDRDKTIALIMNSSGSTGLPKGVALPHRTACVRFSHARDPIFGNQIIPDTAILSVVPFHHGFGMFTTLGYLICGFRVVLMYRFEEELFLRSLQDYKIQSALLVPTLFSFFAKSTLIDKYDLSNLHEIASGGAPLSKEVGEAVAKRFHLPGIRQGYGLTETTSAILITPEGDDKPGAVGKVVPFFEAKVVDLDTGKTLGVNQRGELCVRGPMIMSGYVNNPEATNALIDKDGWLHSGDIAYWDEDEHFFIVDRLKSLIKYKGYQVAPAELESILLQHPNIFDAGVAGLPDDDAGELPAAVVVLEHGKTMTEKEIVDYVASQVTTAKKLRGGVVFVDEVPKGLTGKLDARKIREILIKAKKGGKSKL
Follistatin (Homo sapiens), sequence (P19883 whole entry, looked up): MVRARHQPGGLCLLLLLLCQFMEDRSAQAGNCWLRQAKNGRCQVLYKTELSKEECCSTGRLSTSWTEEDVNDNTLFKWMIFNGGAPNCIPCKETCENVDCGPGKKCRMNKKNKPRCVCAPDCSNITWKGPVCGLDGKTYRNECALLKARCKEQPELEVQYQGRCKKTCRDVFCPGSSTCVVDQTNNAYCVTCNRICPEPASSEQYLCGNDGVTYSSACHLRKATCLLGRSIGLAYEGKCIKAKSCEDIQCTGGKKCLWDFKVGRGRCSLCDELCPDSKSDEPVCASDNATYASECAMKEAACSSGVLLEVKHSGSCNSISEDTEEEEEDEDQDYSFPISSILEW

On to `[N-]=[N+]=NCc1ccccc1[C@H]1OC(c2ccc(OCCCO)cc2)=N[C@@]1(Cc1ccccc1)C(=O)O`, for which the composite z-score in the test with Albumin (Bos taurus) was 0.179; in test [2], 0.102; in test [3] it was -0.106; in test [4], 0.63; in test [5], 1.05; in [6], -0.289. Also, the composite z-score in the test with Sam68 (KHDRBS1) is 1.13; in test [7], -0.469; in [8], 1.11; in [9], 1.97; in test [10], 0.762; in test [11], 0.551. For the same molecule, the composite z-score in [12] is 0.472; in test [13], 1.31; in test [14], 1.42; with Lefty1, 0.195; in [16], 0.611. The composite Z-score in [1] is -0.365 (inactive). Also, the z-score in test [15] is -0.0378; in test [17], -0.0016 (inactive).
Turning to `C=CCN1Cc2ccccc2C[C@]2(N=C(c3ccc(OCCCO)cc3)O[C@@H]2c2ccccc2)C1=O`, the composite z-score with Albumin (Bos taurus) was 0.025; in [2], 0.0276; in test [3] it was 0.101; in test [4], 0.605; in test [5], 2.42; in [6], 0.75. Moreover, the composite z-score in the test on Sam68 (KHDRBS1) worked out at 1.3; in test [7] it was 1.14; in [8], 1.18; in test [9], 1.66; in [10], 1.12; in test [11], 0.692. Also, the composite z-score in test [12] is 0.441; in test [13], 1.36; in test [14], 1.76; in the test with Lefty1, 0.706; in test [16], 0.436. For the same molecule, in [1], the composite Z-score was 0.862 (inactive). For the same molecule, the figures for the z-score in test [15] and in test [17] were 1.21 and -1.87 (inactive), respectively.
For `CCOC1=C2C(c3ccc(C)cc3)N(S(=O)(=O)c3ccc(C)cc3)CC2n2c(=O)n(-c3ccccc3)c(=O)n2C1` (stereo not given), the composite z-score in the test with Albumin (Bos taurus) was 0.495; in [2] it was 0.125; in [3], -0.0276; in test [4], 0.639; in [5] it was 2.65; in [6], 0.91. Also, the composite z-score amounted to 1.35 with Sam68 (KHDRBS1); 0.339 in test [7]; 1.14 in [8]; 0.229 in [9]; 1.16 in test [10]; 0.206 in test [11]. Besides, the composite z-score in [12] worked out at 0.933; in test [13], 0.876; in test [14] it was 0.747; in the test on Lefty1, 0.53; in test [16] it was 0.755. Further, the composite Z-score in [1] is 0.193 (inactive). Moreover, the z-score in [15] is 0.374; in test [17], 1.09 (inactive).
As to `O=C(NCC(F)(F)F)[C@@H]1c2ccccc2C(=O)N(Cc2ccccc2)[C@H]1c1ccc(CO)cc1`, the composite z-score is -1.27 with Albumin (Bos taurus); -0.354 in [2]; -0.0586 in test [3]; 0.723 in [4]; 1.08 in test [5]; 0.345 in [6]. Moreover, the composite z-score is -0.141 in the test with Sam68 (KHDRBS1); -1.57 in test [7]; -0.331 in [8]; 1.52 in [9]; -1.3 in test [10]; -0.813 in test [11]. The composite z-score in test [12] was -1.17; in test [13], -1.25; in [14] it was -1.34; in the test on Lefty1 it was -1.57; in test [16], -0.595. The composite Z-score in test [1] was 0.111 (inactive). The z-score was 0.764 in [15] and -0.363 (inactive) in test [17].
As to `Oc1ccc2cc[n+](Cc3cccc(OC(F)(F)F)c3)cc2c1`, the composite z-score in the test with Albumin (Bos taurus) was -0.192; in test [2], -0.215; in [3], -0.117; in [4] it was 0.853; in test [5], 1.58; in test [6], 0.0966. For the same molecule, the composite z-score was -0.28 with Sam68 (KHDRBS1); 0.959 in test [7]; 0.373 in test [8]; 0.644 in test [9]; 0.0093 in [10]; 0.295 in test [11]. Moreover, the composite z-score was -0.0505 in test [12]; 1.33 in [13]; 1.51 in test [14]; 1.38 with Lefty1; -0.0259 in test [16]. Also, in [1], the composite Z-score is 0.587 (inactive). For the same molecule, the figures for the z-score in test [15] and in test [17] were 0.579 and -0.256 (inactive), respectively.
